Test results from PubChem BioAssay AID1259240 (Keith Lab, Institute of Cancer Science, University of …, 2017).
Activity calls are given as the source filed them. No stated cut-off is given here; in the data, active means fold change mostly below about -2 (no sharp cut-off); inactive means mostly above about -1.8.

Test: TERT promoter activity modulators, primary screen, cell-based, luciferase reporter, human (AID 1259240)
Conditions: A2780 TERT promoter luciferase reporter, 16 h; at 20 µM, fold versus average of vehicle-only wells

Fold change, active:
COC(=O)c1ccc(-c2ccc(/C=C3/NC(=O)N(c4ccccc4)C3=O)o2)cc1 -2.59

Fold change, inactive:
CCOC(=O)Cn1c(=O)oc2cc(S(=O)(=O)N3CCCC3)ccc21 -1.16
Fc1ccc(-c2nnc3ccc(NCCN4CCOCC4)nn23)cc1 -1.13
NC(=O)C1CCN(c2nc3ccccn3c(=O)c2/C=C2/SC(=S)N(CC(=O)O)C2=O)CC1 -1.43
CCC(C)NC(=O)Cn1ncc2c3ccccc3n(C)c2c1=O (stereo not drawn) -1.04
CCOC(=O)N1CCC(Nc2c(NC3CCC(C)CC3)c(=O)c2=O)CC1 (stereo not drawn) 1.1
COc1cc(-c2nc3s/c(=C\c4ccccc4Br)c(=O)n3n2)cc(OC)c1OC 1.02
O=C(CSc1nc(-c2ccco2)cc(C(F)(F)F)n1)NCC1CCCO1 (stereo not drawn) -1.44
CCN1C(=O)C(O)(CC(=O)c2ccc(Br)s2)c2ccccc21 (stereo not drawn) -1.03
CCOC(=O)N1CCC(Nc2c(NCCN3CCCCC3CC)c(=O)c2=O)CC1 (stereo not drawn) -1.19
Cc1ccc2nc(NCc3ccc(F)cc3)c3nncn3c2c1 1.08
O=C(NCCN1CCCCCC1)C1CCC(CNS(=O)(=O)c2cccc3nsnc23)CC1 (stereo not drawn) -1.56
CCOC(=O)c1nnn(-c2nonc2N)c1CNc1ccc(F)cc1 1.3
CC1(C)CC(=O)c2sc(NC(=O)C(C)(C)C)nc2C1 1.32
CN(C)c1ccc(/C=c2\sc3nc(-c4ccco4)nn3c2=O)cc1 1.37
CCOc1cc2c(cc1OCC)C(c1ccc(Br)cc1)CC(=O)N2 (stereo not drawn) 1.18
Cc1cc(C)n2c(NC(C)C)c(-c3ccc(C)o3)nc2n1 1.2
CCn1c(NCc2ccc(Cl)cc2)nc2ccccc21 1.05
CCOC(=O)C1CCN(c2c(N3CCC(C(=O)OCC)CC3)c(=O)c2=O)CC1 1.06
COc1ccccc1NC(=O)Nc1ccc2c(c1)C(=O)OC2 1.33
O=C1CC(c2cc(Br)cs2)c2cc3c(cc2N1)OCO3 (stereo not drawn) 1.13
COC(=O)c1ccc(C(=O)OC)c(NC2=NS(=O)(=O)c3ccccc32)c1 1.16

outcome, inactive:
CC1=C(C(N)=O)C(c2ccc(O)cc2)n2nc(CCCO)nc2N1 (stereo not drawn)
